In the library only some 17% were active in any assay of this set; here they are far more common.
DT40 TDP1 no CPT – qHTS for Inhibitors of human tyrosyl-DNA phosphodiesterase 1 (TDP1): qHTS in cells in absence of CPT; DT40 Tdp1-/- hTDP1 cells, no CPT, ATP luminescence, 48 h; hit rate 15% among 420,000; Potency, µM (doses to about 46.2 µM), without a hit: at the highest dose activity change, negative = growth inhibition, actives largely listed as inhibitors; AID 686978, 2013; also: % is scaled to controls: 0 for no effect and ±100 for the full control effect; nearly all actives have a fitted effect of over 55% in size
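Cells were dispensed at 400 per well, compounds added by pin tool, plates incubated ≥48 hr at 37 °C, then CellTiter-Glo added for 30 min at room temperature before luminescence reading. Line: DT40 Tdp1-/- complemented with hTDP1; camptothecin omitted.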
TDP1 block – blocks human tyrosyl-DNA phosphodiesterase 1. Q9NUW8. recombinant TDP1, AlphaScreen DNA substrate cleavage. Potency, µM (highest dose often 130 µM), for inactives: top-dose activity change, negative = inhibition, most hits filed as inhibitors. hit rate 0.28% among 350,000; also: % is scaled to controls: 0 for no effect and ±100 for the full control effect; nearly all actives have a fitted effect of over 40% in size
Target sequence (Q9NUW8 whole entry, looked up): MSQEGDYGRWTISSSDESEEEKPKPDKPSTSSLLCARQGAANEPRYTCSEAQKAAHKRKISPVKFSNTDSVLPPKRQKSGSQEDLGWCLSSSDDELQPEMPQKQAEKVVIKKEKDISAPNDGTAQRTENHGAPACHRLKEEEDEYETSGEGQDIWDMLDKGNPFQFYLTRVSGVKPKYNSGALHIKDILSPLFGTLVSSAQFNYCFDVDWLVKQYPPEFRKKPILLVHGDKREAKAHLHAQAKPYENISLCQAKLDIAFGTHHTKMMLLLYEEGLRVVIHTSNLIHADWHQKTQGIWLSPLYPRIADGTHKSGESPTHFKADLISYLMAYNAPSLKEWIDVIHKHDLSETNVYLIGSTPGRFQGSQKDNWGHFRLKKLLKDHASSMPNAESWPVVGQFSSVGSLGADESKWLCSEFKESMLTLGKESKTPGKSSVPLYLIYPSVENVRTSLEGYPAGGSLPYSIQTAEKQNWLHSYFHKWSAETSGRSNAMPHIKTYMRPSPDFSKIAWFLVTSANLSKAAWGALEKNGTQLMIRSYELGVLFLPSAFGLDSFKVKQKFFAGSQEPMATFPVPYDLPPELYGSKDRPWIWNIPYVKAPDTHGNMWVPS
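Steps: enzyme plus compound, 15 min RT; add biotin/phosphotyrosine-FITC oligonucleotide (15 nM final), react 5 min; add donor/acceptor beads (10 ug/ml final), 10 min; read AlphaScreen. Tdp1 at 1 nM final.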
TDP1 cell CPT – growth inhibition of DT40 Tdp1-/-;hTDP1 cells with camptothecin (screen for TDP1 inhibitors); chicken DT40 Tdp1-/-;hTDP1 cells + 20 nM CPT, ATP luminescence, 48 h; Potency, µM (series often up to 46.2 µM), without a hit: at the highest dose activity change, negative = growth inhibition, most hits filed as inhibitors; hit rate 12% among 420,000; AID 686979; also: % is scaled to controls: 0 for no effect and ±100 for the full control effect; nearly all actives have a fitted effect of over 55% in size
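Cell growth measured by CellTiter-Glo luminescence after a minimum 48 h, 37 C compound exposure with 20 nM CPT in Tdp1-knockout DT40 cells stably expressing hTDP1, seeded 400/well; qHTS titration format.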
ClpP mod – qHTS Assay for Activators of ClpP; ATP-dependent Clp protease proteolytic subunit (Bacillus subtilis (strain 168)), P80244; purified B. subtilis ClpP, FRET peptide cleavage, 20 min; Potency, µM (series often up to 57.5 µM), for the others: top-dose activity change, negative = active; hit rate 1.9% among 340,000; AID 651965, 2013; active = well fitted falling curve with a large enough effect; inconclusive = small, poorly fitted or top-dose-only effect; inactive = no such curve, though single readings can be large or run the other way; also: the source files actives as falling curves though it sought activators and does not explain the sign; nearly all actives have a fitted effect of over 65% in size
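ClpP 10 microg/mL final, pH 8 Tris/KCl buffer with BSA, glycerol, Tween-20; compound pinned in; FRET-FV substrate; RT 20 min; Ex320/Em430; ΔFRET vs ADEP 5.8 microM, DMSO, no enzyme.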
Active calls of the source: *; ? = inconclusive; . = no result given; [ ] = remark or other dose. Unless noted, calls follow the shape of the dose curve; as a rule, active = well fitted curve in the direction sought with a large enough effect; inconclusive = small, poorly fitted or top-dose-only effect, or another doubt; inactive = no such curve, though single readings can be large; an effect the other way counts as inactive or inconclusive. Potency is read from the fitted curve at half-maximal effect.

SMILES	DT40 TDP1 no CPT	TDP1 block	TDP1 cell CPT	ClpP mod
CCOc1ccc2[nH]c(C)c(CN(C)C)c(=O)c2c1	-17%	1%	2%	16µM*
CSCCC(NC(=O)c1ccco1)C(=O)O (stereo not drawn)	-1%	-2%	-1%	-1%
COc1ccc(C2Nc3ccccc3C(=O)N2c2ccc(C)cc2)cc1Cn1cc([N+](=O)[O-])cn1 (stereo not drawn)	?	5%	?	-10%
C=CCn1c(NS(=O)(=O)c2ccccc2)c(S(=O)(=O)c2ccc(C)cc2)c2nc3ccccc3nc21	?	3%	?	-1%
C=CCn1c(C)cc(C(=O)CSc2nnc3n(CCC)c(=O)c4ccccc4n23)c1C	18µM*	.	21µM*	.
CCc1c(C)sc(NC(=O)CN2CCN(C(=O)c3ccco3)CC2)c1C(=O)OC	?	9%	18µM*	-10%
O=C(Nc1ccc(S(=O)(=O)C(F)F)cc1)c1cccc(S(=O)(=O)N2CCOCC2)c1	15µM*	3%	?	-1%
CC(=O)N1N=C(c2ccc(C)cc2)CC1c1cn(-c2ccccc2)nc1-c1cccs1 (stereo not drawn)	?	-2%	16µM*	2%
O=C(N/N=C/c1cccc(F)c1)c1c(O)c2ccccc2[nH]c1=O	2.3µM*	8%	2.3µM*	0%
C/C(=N/NC(=O)c1cccs1)c1c(C)[nH]n(-c2nc3ccccc3s2)c1=O	2.3µM*	8%	3.7µM*	?
COc1ccc([C@H]2C[C@H](n3cc(-c4ccc(F)cc4)nn3)[C@@H](O)CN2C(=O)C2CCCCC2)cc1	18µM*	.	?	-2%
N#Cc1c(N2CCN(C(=O)c3ccccc3Cl)CC2)nc(-c2ccccc2)c2c1CCCC2	-17%	-4%	-24%	5%
CC(C)n1ncc2c(C(=O)N3CCN(Cc4ccc(Br)s4)CC3)cc(C3CC3)nc21	23µM*	3%	26µM*	-7%
COc1cc(/C=C(\C#N)C(=O)Nc2nnc(C(F)(F)F)s2)ccc1OCc1ccc(C(F)(F)F)cc1C(F)(F)F	.	6%	.	.
CC(=O)Nc1ccc(N2C(C(C)=O)=NN(c3ccc(Cl)cc3)C2c2sccc2C)cc1 (stereo not drawn)	23µM*	5%[56.1 µM]	23µM*	0%
Cc1ccc(NC(=O)CCCn2c3ccccc3c(=O)c3cc(C)ccc32)c(Br)c1	15µM*	-7%[12.3 µM]	?	?
COc1ccccc1/C=C/C(=O)OCC(=O)NCc1ccco1	?	3%	18µM*	-27%
Nc1ccccc1C=C1Cc2ccccc2C1=O	-26%	.	11%	0%
COC(=O)c1ccc(C(NC(=O)OCc2ccccc2)/C(=C/[C@@H](C)C(=O)NCc2ccncc2)c2cccnc2)cc1 (stereo partly drawn)	.	4%	.	.
CC(C)(C)c1ccc(/C=N/NC(=O)C2CCCC2)cc1	13µM*	0%	21µM*	2%
Cc1cc(Cl)ccc1NC(=O)CCC(=O)N/N=C/c1cc([N+](=O)[O-])ccc1O	8.2µM*	2%	6.5µM*	.
Cc1cccc(OCCCC(=O)NCc2ccco2)c1	-5%	4%	-28%	-2%
COc1cccc([C@@H]2Oc3ccc(OC)cc3C[C@H]2OC(=O)N[C@H](C)C2CCCCC2)c1	.	4%	.	.
O=C(Nc1ccc2c(c1)CCCN2C(=O)c1cccs1)c1ccc(F)c(F)c1	21µM*	9%	16µM*	1%
CCOc1ccc(CCNc2ncnc3onc(C)c23)cc1OCC	2.1µM*	4%	2.9µM*	2%
SMILES	DT40 TDP1 no CPT	TDP1 block	TDP1 cell CPT	ClpP mod
Cc1ccc2nc(-c3ccccc3C)c(CN(CC3CCCO3)C(=O)c3cccs3)cc2c1 (stereo not drawn)	-9%	.	-6%	.
Cn1cccc1C1NC(=O)c2c(sc3c2CCC(C(C)(C)C)C3)N1 (stereo not drawn)	18µM*	5%	-30%	0%
CCCC(=O)Nc1nc(C)c(-c2csc(Nc3ccc(Cl)cc3)n2)s1	?	4%	12µM*	?
O=S1(=O)C=C(Sc2nc3ccccc3s2)c2ccccc21	0.65µM*	7%	0.82µM*	2%
CCOc1ccc(C2c3c(oc4cc(C)c(C)cc4c3=O)C(=O)N2c2ccccn2)cc1 (stereo not drawn)	-2%	2%	15%	-1%
COC(=O)[C@]12CCCCC=C1N(Cc1ccc(Cl)cc1Cl)C(=O)[C@H](CC(=O)NCCCCc1ccccc1)C2	?	.	?	-1%
COc1ccc(OC)c(NC(=O)Cn2cc(C=O)c3ccccc32)c1	?	0%	?	.
O=C(Oc1c(CN2CCOCC2)cc(Cl)c2cccnc12)c1ccccc1Cl	2.9µM*	9%	2.3µM*	.
CCN(c1ccccc1C)S(=O)(=O)c1nnc(NC(=O)c2ccc(OC)c(OC)c2)s1	?	1%	-22%	-28%
S=C1SCN(Cc2ccccc2)CN1Cc1ccccc1	?	0%	8.4µM*	2%
COc1ccc(/C=C/C(=O)Nc2ccc3nc4c(c(Nc5ccccc5OC)c3c2)CCCC4)cc1	3.7µM*	12%	3.3µM*	-8%
O=C(Nc1ccc(Br)cc1)c1cccc(C(=O)Nc2ccc(Br)cc2)c1	21µM*	2%[12.3 µM]	?	-2%
COc1ccccc1N(C)S(=O)(=O)c1ccc(Cl)c(C(=O)Nc2ccccc2N2CCOCC2)c1	1.5µM*	.	3.7µM*	-1%
CCC(C)NC(=O)CSc1nc2cc3c(cc2c(=O)n1CCCCCC(=O)NCc1ccc2c(c1)OCO2)OCO3 (stereo not drawn)	-22%	-1%	-4%	-4%
COc1ccc2[nH]c(=O)c(CN(Cc3ccco3)C(=O)c3ccccc3)cc2c1	-13%	4%	?	?
O=C(NC(=S)Nc1ccccc1)c1cncc(C#Cc2ccccc2)c1	-5%	-1%	5%	.
O=C(NCc1nnc(SCC(=O)N2CCCC2)o1)c1c(F)cccc1F	10%	2%	10%	0%
CCN(Cc1ccccc1)S(=O)(=O)c1ccccc1Br	?	-15%[56.1 µM]	?	-1%
COc1ccc2nc(C)cc(Nc3ccccc3OC)c2c1	?	.	?	-1%
O=C1NC[C@H](Cc2ccccc2)N(C[C@H]2CCCN2C[C@H](Cc2ccccc2)N2C[C@H](Cc3ccccc3)N(CCc3ccccc3)C(=O)C2=O)C1=O	16µM*	.	?	1%
